Several values for one entry are separate records, joined by “and”; a condition that tells them apart may be missing. Identical values can stand only once. Results filed as inconclusive are left out. Activity calls are given as the source filed them. Unless noted, calls follow the shape of the full dose curve.
Legend:
[1] = molecular target: Bile acid receptor (Homo sapiens) (UniProt Q96RI1); experiment: qHTS assay for small molecule agonists of farnesoid X receptor signaling (AID 588527); settings: HEK293T FXR-UAS-bla, beta-lactamase ratio, 16 h; activation: stronger effect = higher value;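 also: series mostly up to about 77 µM; 0% = vehicle basal and 100% = reference agonist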
Sequence of Bile acid receptor (Homo sapiens) (Q96RI1 whole entry, looked up): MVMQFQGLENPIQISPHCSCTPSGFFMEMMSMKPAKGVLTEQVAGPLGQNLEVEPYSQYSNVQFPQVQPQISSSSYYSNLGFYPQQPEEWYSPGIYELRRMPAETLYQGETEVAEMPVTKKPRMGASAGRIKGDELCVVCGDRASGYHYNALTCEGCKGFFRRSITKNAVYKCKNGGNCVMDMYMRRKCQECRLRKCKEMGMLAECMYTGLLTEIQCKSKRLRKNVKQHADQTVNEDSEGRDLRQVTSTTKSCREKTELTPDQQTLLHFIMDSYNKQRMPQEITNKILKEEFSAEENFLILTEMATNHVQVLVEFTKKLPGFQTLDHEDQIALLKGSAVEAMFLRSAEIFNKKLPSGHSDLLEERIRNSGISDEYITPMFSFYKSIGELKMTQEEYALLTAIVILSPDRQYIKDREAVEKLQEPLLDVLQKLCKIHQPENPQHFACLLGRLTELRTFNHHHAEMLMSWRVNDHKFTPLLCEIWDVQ
Method in brief: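 Quantitative HTS used FXR-UAS-bla HEK293T cells with 16 h compound incubation at 37 C. EC50 values came from concentration-response curves normalized to chenodeoxycholic acid.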

[2] = molecular target: Glucocorticoid receptor (Homo sapiens) (UniProt P04150); experiment: qHTS assay for small molecule agonists of glucocorticoid receptor signaling (AID 588532; active = well fitted curve in the direction sought with a large enough effect in the signal ratio, with a control signal flat; the % refers to the signal ratio;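 also: 100% = dexamethasone at 0.1 µM and 0% = DMSO only wells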); settings: HeLa MMTV-bla, beta-lactamase ratio, agonist, 18 h; activation: stronger effect = higher value, percent of dexamethasone control, DMSO zero
Sequence of Glucocorticoid receptor (Homo sapiens) (P04150 whole entry, looked up): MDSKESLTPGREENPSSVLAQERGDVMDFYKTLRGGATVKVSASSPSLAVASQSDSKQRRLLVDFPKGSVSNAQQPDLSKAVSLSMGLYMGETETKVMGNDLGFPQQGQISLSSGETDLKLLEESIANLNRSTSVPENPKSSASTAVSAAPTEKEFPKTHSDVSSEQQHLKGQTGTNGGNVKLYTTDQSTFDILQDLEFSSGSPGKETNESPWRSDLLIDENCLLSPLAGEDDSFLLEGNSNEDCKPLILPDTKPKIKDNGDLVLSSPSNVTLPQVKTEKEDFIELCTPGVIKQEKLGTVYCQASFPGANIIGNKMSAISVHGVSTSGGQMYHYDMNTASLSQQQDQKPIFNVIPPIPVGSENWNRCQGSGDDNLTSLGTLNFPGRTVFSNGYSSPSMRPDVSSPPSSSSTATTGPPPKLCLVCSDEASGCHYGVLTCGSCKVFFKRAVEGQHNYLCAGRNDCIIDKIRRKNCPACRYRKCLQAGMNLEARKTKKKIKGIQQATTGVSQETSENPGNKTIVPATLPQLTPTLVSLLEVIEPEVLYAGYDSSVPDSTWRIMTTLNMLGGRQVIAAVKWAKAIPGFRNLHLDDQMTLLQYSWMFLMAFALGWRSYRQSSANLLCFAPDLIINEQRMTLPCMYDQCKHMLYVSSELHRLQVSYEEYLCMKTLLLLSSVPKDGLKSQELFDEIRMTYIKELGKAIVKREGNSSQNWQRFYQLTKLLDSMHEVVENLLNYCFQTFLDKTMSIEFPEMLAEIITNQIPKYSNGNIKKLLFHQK
Method in brief: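 Using MMTV-bla HeLa cells in medium with 1% stripped FBS and 25 mM HEPES, compounds were titrated and incubated overnight-length (18 h). Beta-lactamase cleavage of CCF4 was quantified by dual-emission fluorescence.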

[3] = molecular target: Glucocorticoid receptor (Homo sapiens) (UniProt P04150); experiment: qHTS assay for small molecule antagonists of glucocorticoid receptor signaling (AID 588533; active = well fitted inhibition curve with a large enough effect in the signal ratio, with a control signal flat, not every such curve was filed as active; the % refers to the signal ratio;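 also: cells stimulated with 2 nM dexamethasone as agonist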; also: potency is read from the fitted curve at half-maximal effect)
Method in brief: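 Antagonist-mode qHTS: compound titrations added to GRE-bla HeLa cells, then dexamethasone 2 nM final; 18 h, 37 C. CCF4 FRET fluorescence normalized to dexamethasone and DMSO; IC50 from Hill fit.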

[4] = qHTS assay for small molecule antagonists of peroxisome proliferator-activated receptor delta signaling (AID 588535; active = well fitted inhibition curve with a large enough effect in the signal ratio, with a control signal flat, not every such curve was filed as active; the % refers to the signal ratio; also: potency is read from the fitted curve at half-maximal effect;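 as to max response: cells co-treated with a PPAR-delta agonist as stimulator during compound exposure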); settings: HEK293T PPARd-UAS-bla, beta-lactamase FRET ratio, 18 h; 460 nm channel
Method in brief: (§1)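 Titrations were run on PPAR-delta-UAS-bla HEK293T cells in charcoal/dextran-stripped serum, incubated 18 h at 37 C. CCF4 fluorescence (460/530 nm) after 2 h RT; Hill equation yields IC50 and maximal response.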

[5] = molecular target: Peroxisome proliferator-activated receptor delta (Homo sapiens) (UniProt Q03181); experiment: as above
Sequence of Peroxisome proliferator-activated receptor delta (Homo sapiens) (Q03181 whole entry, looked up): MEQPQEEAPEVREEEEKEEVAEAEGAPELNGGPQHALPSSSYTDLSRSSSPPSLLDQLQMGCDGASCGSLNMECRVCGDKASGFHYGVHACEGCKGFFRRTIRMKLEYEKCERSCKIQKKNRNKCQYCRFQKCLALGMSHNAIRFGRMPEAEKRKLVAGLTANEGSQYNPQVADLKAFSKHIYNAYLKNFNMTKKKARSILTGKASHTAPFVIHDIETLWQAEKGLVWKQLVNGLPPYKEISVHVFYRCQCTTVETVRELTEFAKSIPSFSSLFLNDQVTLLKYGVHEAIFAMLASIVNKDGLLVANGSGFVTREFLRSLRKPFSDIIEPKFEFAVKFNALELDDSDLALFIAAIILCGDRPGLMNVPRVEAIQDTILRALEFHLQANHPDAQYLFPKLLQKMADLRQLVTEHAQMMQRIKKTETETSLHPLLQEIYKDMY
Method in brief: as §1

[6] = molecular target: Thyroid hormone receptor beta (Homo sapiens) (UniProt P10828); experiment: qHTS assay for small molecule agonists of thyroid hormone receptor beta signaling (AID 588545);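 also: 0% = DMSO only and 100% = 10 nM T3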
Sequence of Thyroid hormone receptor beta (Homo sapiens) (P10828 whole entry, looked up): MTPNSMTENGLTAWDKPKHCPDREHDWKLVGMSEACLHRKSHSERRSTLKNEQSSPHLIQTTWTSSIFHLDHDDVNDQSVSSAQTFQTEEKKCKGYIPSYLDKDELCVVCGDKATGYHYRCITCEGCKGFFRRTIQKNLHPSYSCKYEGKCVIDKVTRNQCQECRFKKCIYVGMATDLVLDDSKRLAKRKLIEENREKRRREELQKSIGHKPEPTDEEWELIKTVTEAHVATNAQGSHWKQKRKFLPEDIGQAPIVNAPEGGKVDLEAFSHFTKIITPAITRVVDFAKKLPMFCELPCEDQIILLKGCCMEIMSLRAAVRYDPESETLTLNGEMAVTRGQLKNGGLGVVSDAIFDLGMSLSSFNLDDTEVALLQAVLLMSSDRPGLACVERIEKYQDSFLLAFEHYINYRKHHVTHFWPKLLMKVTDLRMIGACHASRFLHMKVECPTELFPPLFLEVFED
Method in brief: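 TR-UAS-bla GripTite HEK 293 cells (2500/well, medium with 2% charcoal/dextran FBS) were treated in agonist mode for 18 h at 37 C, titrated. Beta-lactamase was read by CCF4 ratio after 2 h; normalized to 10 nM T3 (100%) and DMSO, Hill-fitted for EC50 and efficacy.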

[7] = qHTS assay for small molecule antagonists of retinoid X receptor alpha signaling (AID 588546; active = well fitted inhibition curve with a large enough effect in the signal ratio, with a control signal flat, not every such curve was filed as active; the % refers to the signal ratio; also: potency is read from the fitted curve at half-maximal effect;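 as to max response: cells stimulated with 9-cis-retinoic acid as agonist; % is scaled to controls: 0 for no effect and ±100 for the full control effect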); settings: HEK293T RXRa-UAS-bla, beta-lactamase ratio, antagonist mode; measured here: W530 green channel, cytotoxicity proxy
Method in brief: (§2)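 Beta-lactamase reporter inhibition, read as CCF4 fluorescence ratio (ex 405, em 460/530 nm) after 2 h at RT. HEK293T UAS-bla cells, 2500/well, were stimulated with 9-cis-RA at 500 or 100 nM final alongside test compound for 18 h at 37 C.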

[8] = molecular target: Retinoic acid receptor RXR-alpha (Homo sapiens) (UniProt P19793); experiment: as above; settings: HEK293T RXRa-UAS-bla, beta-lactamase ratio, antagonist mode
Sequence of Retinoic acid receptor RXR-alpha (Homo sapiens) (P19793 whole entry, looked up): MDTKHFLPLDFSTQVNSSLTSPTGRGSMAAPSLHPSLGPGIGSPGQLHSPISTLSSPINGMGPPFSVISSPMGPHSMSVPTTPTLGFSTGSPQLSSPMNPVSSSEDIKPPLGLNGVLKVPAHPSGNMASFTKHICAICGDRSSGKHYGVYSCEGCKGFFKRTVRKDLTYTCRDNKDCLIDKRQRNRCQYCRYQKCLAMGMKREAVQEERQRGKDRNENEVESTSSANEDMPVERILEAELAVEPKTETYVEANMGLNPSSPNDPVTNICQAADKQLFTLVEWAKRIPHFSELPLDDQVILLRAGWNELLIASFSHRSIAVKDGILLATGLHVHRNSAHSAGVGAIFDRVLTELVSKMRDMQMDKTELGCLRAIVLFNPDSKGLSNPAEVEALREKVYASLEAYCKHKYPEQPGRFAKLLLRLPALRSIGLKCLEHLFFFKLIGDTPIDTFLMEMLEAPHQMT
Method in brief: as §2

[9] = qHTS assay for small molecule agonists of the antioxidant response element (ARE) signaling pathway (AID 651741; active = well fitted activation curve with a large enough effect in the signal ratio; the % refers to the signal ratio; also: potency is read from the fitted curve at half-maximal effect)
Method in brief: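 Beta-lactamase reporter under ARE control in HepG2 cells, 2,000 per well, was induced by 16 h compound treatment at 37 C. Read-out was fluorescence from LiveBLAzer B/G FRET substrate after 2 h at room temperature.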

[10] = qHTS assay for small molecule activators of the nuclear factor-kappa B (NF-kB) signaling pathway (AID 651749; active = well fitted activation curve with a large enough effect in the signal ratio; the % refers to the signal ratio; also: series mostly up to about 77 µM; % of control where 0% means no effect); settings: NF-kB-bla ME-180 cells, beta-lactamase FRET ratio, 16 h; activation: stronger effect = higher value
Method in brief: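 Activation measured after 16 hr compound treatment at 37C, 5% CO2, of 2,000 ME-180 cells/well stably expressing an NF-kB response element–driven beta-lactamase reporter, via FRET-disruption fluorescence.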

[11] = qHTS assay for environmental chemicals that activate the Aryl hydrocarbon Receptor (AhR) signaling pathway (AID 651777; active = well fitted curve in the direction sought with a large enough effect; an effect the other way counts as inactive or inconclusive; also: % of control where 0% means no effect; nearly all actives have a fitted effect of over 15% in size); settings: 1A2-DRE human hepatoma cells, luciferase, 24 h; activation: stronger effect = higher value
Method in brief: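 Quantitative HTS in stably transfected human liver-derived cells whose luciferase gene sits downstream of the CYP1A2 promoter and dioxin response element. After 24 hr exposure at 37 C, One-Glo luminescence was measured.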

[12] = qHTS assay for small molecule agonists of the antioxidant response element (ARE) signaling pathway measured by Nrf2-dependant transcriptional activity (AID 720636; active = well fitted curve in the direction sought with a large enough effect in the repeat runs; an effect the other way counts as inactive or inconclusive; also: % of control where 0% means no effect)
Method in brief: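 Quantitative HTS format in HepG2 cells stably expressing an ARE-luciferase reporter; 16 hr compound treatment at 37 C, luciferase signal detected with ONE-Glo.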

[13] = qHTS assay for cell viability of HEK293 cells (AID 743288; active = well fitted curve in the direction sought with a large enough effect; an effect the other way counts as inactive or inconclusive; also: nearly all actives have a fitted effect of over 50% in size; also: potency is read from the fitted curve at half-maximal effect; as to max response: % is scaled to controls: 0 for no effect and ±100 for the full control effect); settings: ATP luminescence (CellTiter-Glo), 18 h; max response: stronger effect = lower value
Method in brief: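 Quantitative high-throughput screen: compounds were pinned onto parental HEK293 cells (2,000 per well) after a minimum 5 h settling at 37 C, incubated 18 h at 37 C, and intracellular ATP measured by luciferase luminescence.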

[14] = molecular target: Nuclear receptor subfamily 1 group I member 2 (Rattus norvegicus) (UniProt Q9R1A7); experiment: qHTS assay for small molecule activators of the rat pregnane X receptor (rPXR) signaling pathway (AID 651751; call rule not given here; also: 0% is about no effect); settings: rPXR reporter cells, luciferase (One-Glo), 24 h
Sequence of Nuclear receptor subfamily 1 group I member 2 (Rattus norvegicus) (Q9R1A7 whole entry, looked up): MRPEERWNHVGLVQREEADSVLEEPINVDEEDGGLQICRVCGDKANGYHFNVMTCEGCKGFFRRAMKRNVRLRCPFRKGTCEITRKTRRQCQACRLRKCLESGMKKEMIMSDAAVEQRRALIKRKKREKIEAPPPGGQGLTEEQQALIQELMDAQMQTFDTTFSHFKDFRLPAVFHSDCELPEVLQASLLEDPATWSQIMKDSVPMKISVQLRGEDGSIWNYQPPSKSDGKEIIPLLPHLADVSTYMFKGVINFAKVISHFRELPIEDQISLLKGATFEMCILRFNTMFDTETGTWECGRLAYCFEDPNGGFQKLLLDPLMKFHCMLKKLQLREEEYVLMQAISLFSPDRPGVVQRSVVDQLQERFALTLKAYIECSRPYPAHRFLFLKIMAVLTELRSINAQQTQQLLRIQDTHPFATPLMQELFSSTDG

[15] = molecular target: Peroxisome proliferator-activated receptor delta (Homo sapiens) (UniProt Q03181); experiment: qHTS assay for small molecule agonists of peroxisome proliferator-activated receptor delta signaling (AID 588534);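 also: 0% = DMSO basal wells and 100% = positive control agonist at 10 µM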
Method in brief: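 Agonist-mode qHTS; reporter cells, 5 hrs 37 C pre-incubation; compound titration, 18 hrs 37 C; CCF4 dye, 2 hrs RT; fluorescence read. EC50/efficacy via Hill fit.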

[16] = molecular target: Peroxisome proliferator-activated receptor gamma (Homo sapiens) (UniProt P37231); experiment: qHTS assay for small molecule agonists of peroxisome proliferator-activated receptor gamma signaling (AID 588536; active = well fitted curve in the direction sought with a large enough effect in the signal ratio, with a control signal flat, not every such curve was filed as active; the % refers to the signal ratio;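 also: 0% = DMSO basal wells and 100% = rosiglitazone at 2 µM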)
Sequence of Peroxisome proliferator-activated receptor gamma (Homo sapiens) (P37231 whole entry, looked up): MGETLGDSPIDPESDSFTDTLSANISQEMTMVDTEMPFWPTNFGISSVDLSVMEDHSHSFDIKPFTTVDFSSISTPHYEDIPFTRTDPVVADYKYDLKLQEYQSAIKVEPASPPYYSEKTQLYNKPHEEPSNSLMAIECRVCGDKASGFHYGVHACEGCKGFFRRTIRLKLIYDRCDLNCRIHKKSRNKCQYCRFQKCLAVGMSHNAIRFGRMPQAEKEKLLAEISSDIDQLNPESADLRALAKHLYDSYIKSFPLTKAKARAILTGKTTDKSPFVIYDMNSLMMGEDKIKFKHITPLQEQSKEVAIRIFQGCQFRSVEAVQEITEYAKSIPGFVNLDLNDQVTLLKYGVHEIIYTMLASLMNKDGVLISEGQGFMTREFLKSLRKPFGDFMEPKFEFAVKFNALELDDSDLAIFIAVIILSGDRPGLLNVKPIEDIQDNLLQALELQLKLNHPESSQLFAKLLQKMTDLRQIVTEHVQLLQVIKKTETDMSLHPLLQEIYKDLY
Method in brief: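 Using GeneBLAzer HEK293 cells, response was quantified by CCF4 fluorescence and normalized between basal DMSO (0%) and rosiglitazone 2 uM (100%); curves yielded half-maximal stimulation concentration and efficacy.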

[17] = molecular target: Vitamin D3 receptor (Homo sapiens) (UniProt P11473); experiment: qHTS assay for small molecule antagonists of vitamin D receptor signaling (AID 588541);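 also: receptor activated by calcitriol during compound treatment; series mostly up to about 77 µM; % is scaled to controls: 0 for no effect and ±100 for the full control effect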
Sequence of Vitamin D3 receptor (Homo sapiens) (P11473 whole entry, looked up): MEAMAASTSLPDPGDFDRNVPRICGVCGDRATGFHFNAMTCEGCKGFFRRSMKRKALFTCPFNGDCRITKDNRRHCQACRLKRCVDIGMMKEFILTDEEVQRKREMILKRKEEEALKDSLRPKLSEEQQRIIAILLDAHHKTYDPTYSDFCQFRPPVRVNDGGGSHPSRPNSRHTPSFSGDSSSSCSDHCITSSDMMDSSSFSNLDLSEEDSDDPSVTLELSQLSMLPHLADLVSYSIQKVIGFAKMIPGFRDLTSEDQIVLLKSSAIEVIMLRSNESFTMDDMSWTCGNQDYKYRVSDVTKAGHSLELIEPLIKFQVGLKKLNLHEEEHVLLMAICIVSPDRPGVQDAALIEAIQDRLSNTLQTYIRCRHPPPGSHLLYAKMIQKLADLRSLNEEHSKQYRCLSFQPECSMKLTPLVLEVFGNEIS
Method in brief: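 Antagonist-mode beta-lactamase reporter assay: HEK293T VDR-UAS-bla cells were exposed to titrated compound alongside 1-alpha,25-dihydroxyvitamin D3 at 3 nM final for 16 h. Values were normalized to the 50 nM agonist control and DMSO basal, with IC50 and efficacy from Hill equation fits.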

[18] = molecular target: Vitamin D3 receptor (Homo sapiens) (UniProt P11473); experiment: qHTS assay for small molecule agonists of vitamin D receptor signaling (AID 588543);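 also: 0% = DMSO basal and 100% = reference agonist control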
Method in brief: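 qHTS in agonist mode: compound titrations stimulate a VDR-driven β-lactamase reporter in HEK293T cells over 16 h at 37 °C. Response normalized to 50 nM 1α,25-dihydroxyvitamin D3 = 100%, DMSO = 0%; Hill fitting gives EC50 and maximal response.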

[19] = qHTS assay for small molecule agonists of retinoid X receptor alpha signaling (AID 588544); settings: HEK293T RXRa-UAS-bla, beta-lactamase reporter, 18 h; 530 nm emission;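 as to activation: 0% = DMSO basal wells and 100% = reference agonist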
[20] = molecular target: Retinoic acid receptor RXR-alpha (Homo sapiens) (UniProt P19793); experiment: as above
[21] = qHTS assay for small molecule activators of the p53 signaling pathway (AID 651743; active = well fitted activation curve with a large enough effect in the signal ratio, not every such curve was filed as active; the % refers to the signal ratio; also: potency is read from the fitted curve at half-maximal effect; as to activation: series mostly up to about 92 µM; % of control where 0% means no effect); settings: HCT-116 p53RE-bla, beta-lactamase FRET ratio, 16 h; activation: stronger effect = higher value
Method in brief: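 After 16 hours compound treatment at 37 C, HCT-116 cells stably expressing p53RE-driven beta-lactamase were loaded with LiveBLAzer B/G FRET substrate for 2 hours at room temperature. Fluorescence intensity served as the p53 activation read-out.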

[22] = molecular target: Peroxisome proliferator-activated receptor alpha (Homo sapiens) (UniProt Q07869); experiment: qHTS assay for small molecule agonists of the peroxisome proliferator-activated receptor alpha (PPARalpha) signaling pathway (AID 651778; active = well fitted curve in the direction sought with a large enough effect; an effect the other way counts as inactive or inconclusive; also: % of control where 0% means no effect); settings: PathHunter PPARalpha complementation, chemiluminescence, 6 h; max response: stronger effect = higher value
Sequence of Peroxisome proliferator-activated receptor alpha (Homo sapiens) (Q07869 whole entry, looked up): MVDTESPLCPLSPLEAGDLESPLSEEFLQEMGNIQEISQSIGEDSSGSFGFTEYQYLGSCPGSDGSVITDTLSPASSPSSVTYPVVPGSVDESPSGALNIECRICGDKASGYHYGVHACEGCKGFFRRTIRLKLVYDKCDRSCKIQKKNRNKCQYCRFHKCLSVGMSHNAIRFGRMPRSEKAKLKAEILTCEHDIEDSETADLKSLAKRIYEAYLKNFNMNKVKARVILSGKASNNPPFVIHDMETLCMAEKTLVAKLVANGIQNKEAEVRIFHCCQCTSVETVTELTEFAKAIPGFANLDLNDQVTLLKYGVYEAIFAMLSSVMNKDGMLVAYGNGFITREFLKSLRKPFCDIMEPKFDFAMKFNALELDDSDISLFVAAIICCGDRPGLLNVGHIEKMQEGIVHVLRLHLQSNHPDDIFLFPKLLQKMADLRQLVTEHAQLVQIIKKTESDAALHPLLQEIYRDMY
Method in brief: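 Chemiluminescence from complemented enzyme reported PPARalpha activation in cells after 6 hr of compound treatment at 37 C. The detection reagent was incubated for 60 min at room temperature, and compounds were scored as agonists.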

[23] = qHTS assay for small molecule agonists of the antioxidant response element (ARE) signaling pathway measured by Nrf2-dependant transcriptional activity - cell viability counter screen (AID 720653; active = well fitted curve in the direction sought with a large enough effect in the repeat runs; an effect the other way counts as inactive or inconclusive; also: % is scaled to controls: 0 for no effect and ±100 for the full control effect); settings: ARE-bla HepG2 viability, CellTiter-Glo ATP luminescence, 16 h; max response: stronger effect = lower value
Method in brief: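 Cytotoxicity counter screen: intracellular ATP quantified by CellTiter-Glo luminescence in the same ARE-bla HepG2 plates, after 16 h compound exposure and a 2 h beta-lactamase substrate step.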

[24] = qHTS assay for cell viability of the p53RE-bla HCT-116 cell line (AID 743292; active = well fitted curve in the direction sought with a large enough effect; an effect the other way counts as inactive or inconclusive; also: % is scaled to controls: 0 for no effect and ±100 for the full control effect; nearly all actives have a fitted effect of over 55% in size)
Method in brief: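 Viability of compound-treated p53RE-bla HCT-116 cells is taken from ATP-dependent luciferase luminescence. Treatment lasts 16 h at 37 C after a 5 h settling period; detection follows 30 min at room temperature.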

[25] = qHTS assay for small molecule activators of the human pregnane X receptor (PXR) signaling pathway (AID 720659; call rule not given here; also: 0% is about no effect)
[26] = molecular target: Thyroid hormone receptor beta (Homo sapiens) (UniProt P10828); experiment: qHTS assay for small molecule antagonists of thyroid hormone receptor beta signaling (AID 588547; active = well fitted inhibition curve with a large enough effect in the signal ratio, with a control signal flat, not every such curve was filed as active; the % refers to the signal ratio; also: potency is read from the fitted curve at half-maximal effect); settings: TR-UAS-bla HEK293, beta-lactamase ratio, antagonist mode, 18 h
Method in brief: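 Inhibition of T3-driven (0.4nM final) beta-lactamase reporter activity was measured over 0.59 nM to 92 uM compound after 18 h at 37 C. The cells were GripTite HEK293 TR-UAS-bla in charcoal/dextran-stripped serum, with CCF4 ratio read-out and IC50 from Hill fits.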

CCC[CH2][Sn]([Cl])([Cl])[CH2]CCC
activation [1]: -1.2% (inactive)
activation [2]: -12% (inactive)
Potency [3]: 15.8 µM (active)
max response [4]: -91.3%
Potency [5]: 3.98 µM (active)
Potency [6]: inactive
max response [7]: 25.9%
Potency [8]: 3.98 µM (active)
Potency [9]: 1.93 µM (active)
activation [10]: -3.49% (inactive)
activation [11]: -11.4% (inactive)
Potency [12]: inactive
Potency [13]: 39.8 µM (active)
max response [14]: -14.6% (inactive)

CC(C)(C)c1ccc(O)c(C(C)(C)C)c1
activation [1]: 3.24% (inactive)

O=C(O)CCCCCCC(=O)O
activation [1]: 1.16% (inactive)

Cc1c(C(=O)O)c(O)cc2c1C(=O)c1c(O)c([C@H]3O[C@H](CO)[C@@H](O)[C@H](O)[C@H]3O)c(O)c(O)c1C2=O
activation [1]: -1.49% (inactive)

Oc1ccc(C(c2ccc(O)cc2)C(Cl)(Cl)Cl)cc1
activation [1]: 0.126% (inactive)

Nc1cccc(N)c1
activation [1]: 0.315% (inactive)

CCCCCCCCCCCCN(C)C
activation [1]: 2.94% (inactive)
activation [2]: -15.1% (inactive)
Potency [3]: inactive
outcome [15]: inactive
max response [4]: -18.8%
Potency [5]: inactive
Potency [16]: inactive
Potency [17]: inactive
outcome [18]: inactive
max response [19]: -10.4%
Potency [20]: inactive
Potency [6]: inactive
max response [7]: 1.32%
max response [8]: -14.3% (inactive)
activation [21]: 0.386% (inactive)
activation [11]: -2.66% (inactive)
max response [22]: -1.36% (inactive)
Potency [12]: inactive
max response [23]: -0.69% (inactive)
max response [13]: -1.64% (inactive)
Potency [24]: inactive
max response [14]: -0.417% (inactive)
outcome [25]: inactive

CCC(C)Nc1ccc(NC(C)CC)cc1 (stereo unspecified)
activation [1]: -2.74% (inactive)

Cc1ccc2cccnc2c1
activation [1]: 1.5% (inactive)

CC(C)CCC[C@@H](C)[C@H]1CC[C@H]2[C@@H]3CC=C4C[C@@H](O)CC[C@]4(C)[C@H]3CC[C@]12C
activation [1]: 0.612% (inactive)

O=C=Nc1ccc(Cl)c(Cl)c1
activation [1]: 2.96% (inactive)

CN(C)Cc1cc(CN(C)C)c(O)c(CN(C)C)c1
activation [1]: -0.172% (inactive)

N#CSCSc1nc2ccccc2s1
activation [1]: 15% (inactive)

CCCCC(CC)COS(=O)(=O)O (stereo unspecified)
activation [1]: 1.45% (inactive)

COc1ccc([N+](=O)[O-])cc1N
activation [1]: 0.186% (inactive) and -0.616% (inactive)
outcome [15]: inactive

C=Cc1ccccc1Br
activation [1]: 2.37% (inactive)
outcome [15]: inactive

Fc1ccc(Oc2ccnc3cc(Cl)cc(Cl)c23)cc1
activation [1]: -3.06% (inactive)
activation [2]: -6.4% (inactive)
Potency [6]: inactive
max response [7]: 20.3%
Potency [8]: 39.8 µM (active)
Potency [9]: 21.7 µM (active)
activation [11]: 15% (inactive)
max response [23]: -31.6% (inactive)
Potency [24]: inactive

COC(C)=O
activation [1]: -0.0908% (inactive)
outcome [15]: inactive

CCCCCCCCCCCO
activation [1]: -0.12% (inactive)
outcome [15]: inactive

COC(=O)N(OC)c1ccccc1COc1ccn(-c2ccc(Cl)cc2)n1
activation [1]: 11.5% (inactive)
activation [2]: -3.13% (inactive)
outcome [18]: inactive
max response [19]: -23.9%
Potency [20]: inactive
Potency [6]: inactive
max response [7]: -0.714%
Potency [8]: 3.16 µM (active)
Potency [26]: 6.31 µM (active)
Potency [9]: 5.45 µM (active)
Potency [21]: 5.01 µM (active)
activation [11]: 10.6% (inactive)
max response [22]: -0.36% (inactive)
Potency [12]: inactive
max response [23]: -16.5% (inactive)
Potency [24]: inactive
max response [14]: -12.5% (inactive)
outcome [25]: inactive

Nc1cnn([C@@H]2O[C@H](CO)[C@@H](O)[C@H]2O)c(=O)n1
activation [1]: -2.94% (inactive)
outcome [15]: inactive
